# Laboratory results reported in PubChem BioAssay AID1619 (SRMLSC, 2009).
# Among all 220,000 compounds or so, about 830 (0.38%) were called active. Not all results are given here. Results with a measured potency or affinity are listed apart. Unmarked numbers belong to inactive results.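 The calls were made as follows: active = compound inhibiting the enzyme by more than half at any dose during confirmatory dose-response retesting; inconclusive = strong single-dose inhibitors picked by rank but not retested; inactive = the rest.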
# Molecular target: Leucine aminopeptidase (Plasmodium falciparum (isolate 3D7)) (UniProt Q8IL11)
# Sequence (Q8IL11 whole entry, looked up): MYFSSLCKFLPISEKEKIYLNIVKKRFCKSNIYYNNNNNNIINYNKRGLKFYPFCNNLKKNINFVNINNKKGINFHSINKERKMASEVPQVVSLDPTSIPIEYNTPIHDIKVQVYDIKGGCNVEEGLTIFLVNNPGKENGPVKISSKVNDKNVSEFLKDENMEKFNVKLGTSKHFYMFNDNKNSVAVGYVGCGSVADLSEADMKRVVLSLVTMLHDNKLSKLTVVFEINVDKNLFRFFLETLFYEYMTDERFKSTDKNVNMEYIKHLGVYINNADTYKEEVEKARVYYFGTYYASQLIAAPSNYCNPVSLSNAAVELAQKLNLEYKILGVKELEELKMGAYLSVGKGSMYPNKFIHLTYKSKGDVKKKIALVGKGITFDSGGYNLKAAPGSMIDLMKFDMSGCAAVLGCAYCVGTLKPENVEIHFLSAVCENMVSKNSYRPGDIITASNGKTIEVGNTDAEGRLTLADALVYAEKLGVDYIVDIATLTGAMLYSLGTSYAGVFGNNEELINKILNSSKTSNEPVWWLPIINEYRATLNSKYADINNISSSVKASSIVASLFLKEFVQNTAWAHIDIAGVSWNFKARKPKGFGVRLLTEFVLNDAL
# Assay: P. falciparum M17LAP inhibitors, primary screen, biochemical, fluorogenic H-Leu-NHMec substrate, 1536-well (AID 1619);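 also: plate controls were full reaction with DMSO carrier for no effect and no enzyme background for full effect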
# Details: recombinant M17LAP, H-Leu-NHMec fluorogenic kinetic assay; at 30 µM; active compounds read high
row,Structure (SMILES),inhibition
1,Cc1ccc(/C=C/C(=O)NCCCc2ccccc2)cc1,-0.31%
2,CCc1ccccc1NC(=O)CC1S/C(=N\c2nccs2)N(CC)C1=O (stereo unspecified),0.04%
3,COc1cc(NC(=O)CSc2nnc3c(C)cc4c(C)ccc(C)c4n23)c(C(=O)O)cc1OC,3.38%
4,Cc1ccc2cc(C)c(SCC(=O)Nc3ccc(S(=O)(=O)N4CCCC4)cc3)nc2c1,-14.9%
5,CCc1ccc2c(c1)cc(C)c1nnc(SCC(=O)Nc3cc(OC)c(OC)cc3C(=O)O)n12,7.71%
6,CCc1cc2ccc(C)cc2nc1SCC(=O)Nc1c[nH]c(=O)[nH]c1=O,21.2%
7,COc1ccc2cc(C)c(SCC(=O)Nc3cc(C)on3)nc2c1,-7.8%
8,CCc1cc2cc3c(cc2nc1SCC(=O)Nc1cc(C)on1)OCO3,7.57%
9,CCc1cc2cc3c(cc2nc1SCC(=O)Nc1nccs1)OCO3,-1.06%
10,CCc1cc2ccc(C)cc2nc1SCC(=O)Nc1cc(C)on1,-2.5%
11,Cc1ccccc1OCCCCn1c(CO)nc2ccccc21,5.4%
12,CN(Cc1ccccc1)C(=O)Cn1c(=O)oc2cc(S(=O)(=O)NCc3ccccc3)ccc21,-8.79%
13,Nc1cc(=O)[nH]c(SCC(=O)Nc2ccc(S(=O)(=O)N3CCCCC3)cc2)n1,10.7%
14,CCOc1ccc(N2C(=O)CC(NCCc3ccncc3)C2=O)cc1 (stereo unspecified),3.75%
15,CN1CC(=O)N(CCOc2ccccc2)C1=O,5.27%
16,CN1CCN(c2ccccc2NC(=O)c2cccc([N+](=O)[O-])c2)CC1,-3.18%
17,C/C(=N/NC(=O)Cn1nc2ccccc2n1)c1ccc(F)cc1,13.8%
18,CC(C)c1nc(SCC(=O)N2CCCc3ccccc32)c2c(=O)n(C)c(=O)n(C)c2n1,-8.79%
19,Cc1c(CN2CCC(CO)(CC3CCCCO3)CC2)cnn1C (stereo unspecified),-3.19%
20,Cc1ccc(OCC(=O)N2N=C(C(F)(F)F)CC2(O)C(C)(C)C)cc1C (stereo unspecified),-0.9%
21,CCCCSc1nc(O)cc(=O)n1CC,16%
22,Cc1ccc(S(=O)(=O)Nc2nc(C)c(C(=O)NN)s2)cc1,18.9%
23,CCOC(=O)c1sc(NS(=O)(=O)c2ccccc2)nc1C,23.4%
24,Cc1ccc(C(=O)Nc2ccc(F)cc2)o1,7.81%

row,Structure (SMILES),inhibition
1,O=C(Nc1ccc2c(c1)OCCO2)NC1CCCCC1,53.6%
2,O=C(Nc1ccc2c(c1)OCCO2)C1CCC1,-5.9%
3,O=C(O)CCCCCNS(=O)(=O)c1ccc2c(c1)OCCO2,-3.71%
4,CC1=C(C)CC(C(=O)Nc2ccc3c(c2)OCO3)C(C(=O)O)C1 (stereo unspecified),8.14%
5,O=C(Nc1ccc2c(c1)OCCO2)C1CC1c1ccccc1 (stereo unspecified),-1.74%
6,O=C(O)CCNc1ccc2c(c1)OCCO2,13.7%
7,O=C(c1cc(-c2ccc(F)cc2)on1)N1CCCc2ccccc21,1.4%
8,CCCCOCCCNC(=O)C1CCCCC1,-2.13%
9,C=CCn1cnc2c(nnn2-c2ccc(Cl)cc2)c1=O,1.25%
10,Cc1c(Cl)cccc1NC(=O)CSC(N)=O,3.23%
11,Cc1c(Cl)cccc1NC(=O)CSCC(N)=O,-1.74%
12,CCCCc1ccc(NC(=O)CC(C)=O)cc1,7.92%
13,O=C(CSCc1cc(=O)[nH][nH]1)Nc1ccc(F)cc1,5.96%
14,O=C(Nc1ccc(F)cc1F)N1CCC(c2nc3ccccc3o2)CC1,2.14%
15,CCOCCCn1c(=S)[nH]c2cc(C(=O)NCC(OC)OC)ccc2c1=O,1.45%
16,Cc1cc(OCC(=O)N2CCOCC2)ccc1NC(=O)C1CCCCC1,5.24%
17,O=C(OCC(=O)N1CCN(C(=O)c2ccco2)CC1)c1ccccc1OCc1ccccc1,7.24%
18,NC(=O)COC(=O)c1ccccc1OCc1ccccc1,13.1%
19,CC(c1ccccc1)n1c(-c2cccs2)nc2c(c(=O)c3ccccc3n2C)c1=O (stereo unspecified),7.83%
20,CCOc1ccc(C(C(=O)Nc2ccc(F)cc2)N(C(=O)Cn2nnc3ccccc32)C2CC2)cc1 (stereo unspecified),6.8%
21,O=C(CCN1C(=O)C2C3C=CC(C3)C2C1=O)Nc1ccc2c(c1)OCO2 (stereo unspecified),-8.11%
22,CC1CCCCC12NC(=O)N(CC(=O)Nc1ccc(N3CCOCC3)cc1)C2=O (stereo unspecified),22%
23,O=C(CN1CCCCC1)Nc1ccc(N2CCCCCC2)cc1,43.3%
24,O=C(CN1C(=O)NC2(CCCCC2)C1=O)Nc1ccc(N2CCOCC2)cc1,29.2%

row,Structure (SMILES),inhibition
1,CC1CCC2(CC1)NC(=O)N(CC(=O)NC(=O)Nc1ccc3c(c1)OCCO3)C2=O (stereo unspecified),2.34%
2,CC1CCCCN1CC(=O)Nc1ccc(N2CCCCCC2)cc1 (stereo unspecified),37.6%
3,CC1CCC2(CC1)NC(=O)N(CC(=O)Nc1ccc3c(c1)CCC3)C2=O (stereo unspecified),-3.16%
4,O=C(CN1C(=O)C2C3C=CC(C3)C2C1=O)Nc1ccc(F)cc1 (stereo unspecified),-2.69%
5,Cc1cccn2cc(CCNS(=O)(=O)c3cccc([N+](=O)[O-])c3)nc12,-1.3%
6,COCCn1c(N)c(N(Cc2ccccc2)C(=O)c2ccc(C#N)cc2)c(=O)[nH]c1=O,1.64%
7,Cc1nn(C)c(Cl)c1C(=O)NC(C(=O)O)c1ccccc1 (stereo unspecified),-0.49%
8,O=C(O)CSc1nc2ccccc2n1-c1ccccc1,6.57%
9,C/C=C/Cn1c(Br)nc2c1c(=O)[nH]c(=O)n2C,6.95%
10,O=C1c2ccccc2-c2cccc(C(=O)N3CCN(C(=O)c4ccccc4)CC3)c21,2.37%
11,CC1=C(C(=O)N2CCOCC2)C(c2ccc(Br)cc2)NC(=S)N1c1ccccc1 (stereo unspecified),1.22%
12,Nc1nonc1C(=Nc1ccc(Br)cc1)NO,-2.77%
13,COc1ccc(NC(=S)N(Cc2ccc(C)cc2)Cc2ccccn2)cc1,4.2%
14,COc1ccc(-c2cc(C(F)(F)F)n3nc(C(=O)O)nc3n2)cc1,42.7%
15,NC(=O)CSc1nccn1Cc1ccc(Cl)cc1,-2.93%
16,CCN(c1ccc(NC(=O)COC(=O)c2cccs2)cc1)C(C)C,38.8%
17,O=C(COC(=O)c1cccs1)Nc1ccccc1,4.15%
18,CNC(=S)N1N=C(c2ccc(C)cc2)CC1c1ccc(Cl)cc1 (stereo unspecified),5.37%
19,CCOc1[nH]n(-c2ccccc2)c(=O)c1C=Nc1ccc(F)cc1F,2.5%
20,CCOC(=O)N1CCN(C(=O)/C(=C/c2cccs2)NC(=O)c2cccs2)CC1,16.7%
21,O=c1c2c3c(sc2[nH]c(=S)n1Cc1ccco1)CCC3,-4.17%
22,CCn1c(=S)[nH]c2sc3c(c2c1=O)CCCCC3,3.46%
23,O=C(COC(=O)c1ccccc1OCc1ccc(Cl)cc1)NC1CC1,-0.6%
24,O=C(O)c1sccc1OCc1ccccc1,-1.01%

row,Structure (SMILES),inhibition
1,Cc1ccc(COc2ccsc2C(=O)O)cc1,-3.31%
2,COc1ccc(C(=O)CSc2n[nH]c(-c3ccncc3)n2)cc1[N+](=O)[O-],-7.99%
3,O=c1cc2c(=O)oc3cc(O)c(O)oc3c2c(O)c1O,33%
4,Cc1c(Br)c(=O)oc2c(Br)c(O)c(O)cc12,45.5%
5,Cc1ccc(C)c(NC(=O)CSc2nnc(-c3ccco3)o2)c1,1.4%
6,Cc1cccc(Nc2nnc(SC/C(O)=C(\C#N)c3nc4ccccc4[nH]3)s2)c1,19.5%
7,Cc1cccc(Nc2nnc(SC/C(O)=C(\C#N)c3nc4ccccc4[nH]3)s2)c1C,-9.64%
8,COc1ccc(S(=O)(=O)N2CCOC2CNC(=O)C(=O)NCc2cccnc2)cc1C (stereo unspecified),10.8%
9,CN(C)Cc1nc2c(c(=O)[nH]1)C(C)(C)Cc1ccccc1-2,-7.27%
10,CCn1c(=S)[nH]c2c(c1=O)C(C)(C)Cc1ccccc1-2,-1.93%
11,Cc1ccc(S(=O)(=O)c2nc(C)c3c(n2)CCC3)cc1,-1.17%
12,CCOC(=O)c1cnc(SCC(=O)Nc2cc(C(F)(F)F)ccc2N2CCOCC2)nc1N,-15.2%
13,CC(=O)/C(C#N)=C1\NC(=O)C(Cc2ccccc2C)S1 (stereo unspecified),23.4%
14,CC(=O)/C(C#N)=C1\NC(=O)C(Cc2cc(Cl)ccc2Cl)S1 (stereo unspecified),45.6%
15,COCCCn1c(SCc2cc(=O)[nH]c3ccccc23)nnc1-c1ccco1,-2.38%
16,COCCSc1nnc(NC(=O)C2CC(=O)N(c3ccc(C)cc3)C2)s1 (stereo unspecified),1.69%
17,CC(=O)Nc1ccc(S(=O)(=O)Oc2cccc(N3C(=O)C4CC=CCC4C3=O)c2)cc1 (stereo unspecified),15.9%
18,O=C1C2CC=CCC2C(=O)N1c1cccc(OS(=O)(=O)c2ccc3ccccc3c2)c1 (stereo unspecified),6.42%
19,CCOc1ccc(NC(=S)NNC(=S)Nc2cccc(C(F)(F)F)c2)cc1,-5.94%
20,O=C(NCc1ccco1)c1cc(-c2ccccn2)nc2ccccc12,6.45%
21,O=C(O)c1ccccc1Nc1ccc(OC(F)F)cc1,18.9%
22,Cc1ccc(S(=O)(=O)Nc2ccccc2C(=O)OC(C)C(=O)Nc2ccc3ccccc3c2)cc1[N+](=O)[O-] (stereo unspecified),-9.25%
23,COc1ccc(NC(=O)c2ccccc2NS(=O)(=O)c2ccc(C)cc2)c([N+](=O)[O-])c1,2.55%
24,COc1ccc(NC(=S)NNc2ccc([N+](=O)[O-])cc2S(=O)(=O)Nc2ccc(C)cc2C)cc1,4.17%
